Compound activity (PubChem BioAssay)
D2 antag: HTS Assay for Allosteric Antagonists of the Human D2 Dopamine Receptor: Primary Screen for Antagonists | HEK293 TREx D2 cells, calcium flux, dopamine EC80 | inhibition, % at 10 µM | hit rate 2% among 340,000 | AID 485344, 2010; in the data active = inhibition above about 30%; inactive = below that, where a call was filed; note: 0% is about no effect
Target sequence (P14416 whole entry, looked up): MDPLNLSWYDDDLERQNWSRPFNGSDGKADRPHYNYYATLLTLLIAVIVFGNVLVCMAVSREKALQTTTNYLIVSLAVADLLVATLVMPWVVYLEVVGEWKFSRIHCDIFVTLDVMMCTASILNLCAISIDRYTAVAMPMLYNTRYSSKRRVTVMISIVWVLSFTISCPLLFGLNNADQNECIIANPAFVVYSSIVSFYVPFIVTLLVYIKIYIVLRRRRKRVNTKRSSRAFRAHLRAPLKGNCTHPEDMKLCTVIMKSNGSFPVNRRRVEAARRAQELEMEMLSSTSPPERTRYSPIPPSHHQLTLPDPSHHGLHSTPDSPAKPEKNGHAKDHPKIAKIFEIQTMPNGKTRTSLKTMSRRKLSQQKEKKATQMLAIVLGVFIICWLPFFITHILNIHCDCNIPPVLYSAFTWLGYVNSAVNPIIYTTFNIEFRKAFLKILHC
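HEK293 T-REx D2 cells, tet-induced, calcium dye no-wash. Cpd pintool add, 180 s kinetic, then EC80 DA, 180 s kinetic. Ca flux read.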
D2 PAM-1: Beta-Arrestin HTS for Positive Allosteric Modulators of the Human D2 Dopamine Receptor: Potentiators | D(2) dopamine receptor (Homo sapiens), P14416 | DiscoveRx D2 beta-arrestin cells, luminescence, 90 min; 100% = 57 uM dopamine signal | potentiation, % (no concentration beside the values) | hit rate 0.23% among 360,000; in the data active = potentiation above about 50%; inconclusive = mostly about 30% to 49%
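PathHunter D2 cells, attached overnight at 37 deg C, received compound in DMSO plus dopamine at EC20 (50 nM final) for 90 min at 37 deg C. Beta-arrestin recruitment was read as luminescence after 1 h with detection reagent at ambient temperature.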
D2 ag-1: HTS Assay for Allosteric Agonists of the Human D2 Dopamine Receptor: Primary Screen for Agonists | hit rate 0.53% among 340,000 | activation, % at 2 µM | HEK293 T-REx D2 cells, calcium flux agonist mode | D(2) dopamine receptor (Homo sapiens), P14416 | AID 485358, 2010;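 active = activation over 3 SD above normal in the single-dose calcium agonist read, cut at about 30% in these data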; note: 0% is about no effect
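Agonism is scored from calcium flux in a force-coupled, inducible HEK293 cell line expressing D2, read kinetically for 180 s after compound addition against dopamine controls.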
D2 ag-2: Beta-Arrestin HTS for Positive Allosteric Modulators of the Human D2 Dopamine Receptor: Agonists; DiscoveRx PathHunter D2 beta-arrestin, luminescence, 90 min; 100% = 57 uM dopamine signal; activation, % (no concentration beside the values); hit rate 0.084% among 360,000; in the data active = activation above about 40%; inconclusive = between about 15% and that limit
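Agonist mode: compounds alone added to overnight-plated D2 PathHunter cells for 90 min at 37 C, with 57 uM final dopamine (EC100) defining full response. Beta-arrestin recruitment detected by chemiluminescent reagent, read after 1 h at ambient temperature.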
D2 PAM-2: HTS Assay for Positive Allosteric Modulators of the Human D2 Dopamine Receptor: Primary Screen for Potentiators; D(2) dopamine receptor (Homo sapiens), P14416; AID 485347, 2010; hit rate 0.34% among 340,000; HEK293 T-REx D2, calcium flux, EC20 dopamine potentiation; potentiation, % at 10 µM;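 active = potentiation over 3 SD above the plate norm, cut at about 30% in these data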; note: 0% is about no effect
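Tetracycline-induced Hek293 Trex D2 cells, force-coupled to calcium, loaded with no-wash calcium dye. Compound added with 180 s kinetic read for agonism, then EC20 dopamine and a further 180 s read for potentiation.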
* marks the source's active call; other numbers are inactive results; ? = inconclusive; . = no result given. Shown are actives, neighbours in structure and some others; about 2.4% of the full set was active somewhere.

SMILES | D2 antag | D2 PAM-1 | D2 ag-1 | D2 ag-2 | D2 PAM-2
Cc1ccc2c(c1)N(CC(=O)NCc1cccc(Cl)c1)C(=O)c1cccnc1O2 | . | . | -1 | . | -14
O=C(COc1ccc(Cl)cc1)Nc1ccc2[nH]ncc2c1 | 34* | -9 | 0 | -1 | 2
Cc1ccc2c(c1)C1CN(C)CCC1N2Sc1ccccc1[N+](=O)[O-] (stereo not drawn) | 43* | -19 | -2 | -8 | -22
COc1ccccc1/C=C\C(=O)NCC(=O)N/N=C/c1ccc(O)cc1O | 77* | -11 | -2 | -2 | -21
OC(CNCC1CCCCC1)COc1ccccc1 (stereo not drawn) | 46* | -22 | 0 | -1 | -20
Cc1nn(-c2ccccc2)c(Cl)c1/C=N/N1CCN(c2ccccn2)CC1 | 3 | -6 | -1 | -1 | -11
O=S(=O)(c1ccc(SCCOc2cccc(Br)c2)nc1)N1CCCC1 | 42* | -29 | 0 | -2 | -3
CC(C)(C)c1ccc(Oc2ccc(NC(=O)c3cccs3)cn2)cc1 | -1 | 1 | 9 | 2 | 31*
CC1CC(C)(C)NC(=S)N1CC(=O)N1CCN(Cc2ccccc2)CC1 (stereo not drawn) | -6 | -2 | 0 | 0 | 0
COc1ccc(C(=O)NC2CC3CCCC(C2)N3Cc2ccccc2)cc1 (stereo not drawn) | 82* | -11 | 0 | 2 | -22
Cc1cc(=O)oc2c(C)c(OCC(=O)N3CCN(c4ccc(F)cc4)CC3)ccc12 | -5 | 2 | 0 | 4 | -6
COc1ccccc1N1CCN(C(=O)c2c(C)noc2C)CC1 | -12 | -1 | 0 | 4 | 10
O=C1CC(N2CCC(C(=O)N3CCCCC3)CC2)C(=O)N1 (stereo not drawn) | 38* | -8 | 2 | -2 | .
COc1ccc(NC(=O)c2cc3ccccc3o2)c(OC)c1 | . | . | . | . | -11
COCCCNC(=O)c1c(-c2ccccc2)c(-c2ccccc2)nn(C)c1=O | . | . | 1 | . | -4
COc1ccc2[nH]c(C(=O)NCCc3ccccc3)cc2c1 | 16 | 0 | 0 | -3 | -8
Cc1ccc(/C=C/c2onc(C)c2S(=O)(=O)N2CCC(C(=O)N3CCCCC3)CC2)cc1 | 34* | 0 | -1 | -4 | -14
CCOC(=O)CSc1nc2sc3c(c2c(=O)[nH]1)CCCC3 | 6 | -7 | 0 | 1 | 0
CC(=O)c1c(N2CCCC2)[nH]c(-c2ccccc2)nc1=S | 2 | -20 | 2 | -1 | -2
O=C1C=C(c2cccs2)C[C@H](c2ccccc2)[C@H]1n1nnc([N+](=O)[O-])n1 | -10 | 92* | -1 | ? | 7
CC(C)C(=O)NCCSc1c[nH]c2ccccc12 | 31* | -3 | 0 | -1 | 7
Cc1ccc(-n2nc3c([n+]2[O-])CCc2nonc2-3)cc1 | 53* | -3 | -2 | 7 | 4
Cc1cnc(C(=O)OCC(=O)NCc2ccccc2)cn1 | -2 | -3 | 0 | 0 | 8
CCc1ccc(-n2c(SCc3cccc(F)c3)nc3[nH]ncc3c2=O)cc1 | . | . | 0 | . | 8
COC(=O)c1c(-c2cccs2)csc1NC(=O)CN1CCOCC1 | -15 | -13 | 1 | -4 | 33*
SMILES | D2 antag | D2 PAM-1 | D2 ag-1 | D2 ag-2 | D2 PAM-2
CCC(=O)OCc1cnc(C)c2oc(=O)c(C(=O)Nc3ccc(CC)cc3)cc12 | . | . | -1 | . | .
C/C(=N/Nc1ccc(C(=O)O)cc1)c1ccc(O)c(O)c1O | -6 | 85* | 0 | ? | 0
COc1ccc(OC)c(N2C(=O)CC(Cc3cc(C)cc(C)c3)C2=O)c1 (stereo not drawn) | 10 | 10 | 0 | -1 | 30*
Cc1cc(C(N)=O)c2cc(Br)ccc2n1 | -1 | -1 | 0 | -2 | 39*
[O-][N+]1=c2ccc(Nc3ccccc3)cc2=NC12CCCCC2 | 32* | -21 | -1 | -4 | -14
CS(=O)(=O)N1CCCC(C(=O)N2CCN(c3cccc(Cl)c3)CC2)C1 (stereo not drawn) | 31* | 2 | 1 | 4 | 6
CCN1C(=S)SC(=O)C1=C1C=C(C)N(Cc2ccco2)C(C)=C1 | . | -15 | . | -5 | 8
Cc1nn(C(=O)c2cc3sccc3[nH]2)c(C)c1C | 34* | -3 | 0 | 0 | -3
CNCc1c(OCc2ccccc2F)ccc2ccccc12 | 78* | -24 | 0 | -3 | -22
Cc1c(C(Nc2ccccn2)c2ccccc2)c(=O)n(-c2ccccc2)n1C (stereo not drawn) | 2 | 0 | 0 | 4 | 36*
Cc1ccc2c(CNCc3cccs3)c(C(=O)O)n(Cc3ccc(F)cc3)c2c1 | . | . | . | . | 0
Cc1cc(=O)[nH]c(N2CCCNCC2)n1 | 0 | 5 | 0 | -3 | 9
C=CCOc1ccccc1CN1CCC(Oc2ccc(C(=O)N3CCCCC3)cc2)CC1 | 47* | -46 | 0 | -4 | -21
Cc1ccc(NC(=O)CN2CCN(C(=O)c3ccco3)CC2)cc1S(=O)(=O)N(C)C | . | 30 | . | 45* | .
CC(=N/O)/C(C)=N\NC(=O)c1ccccn1 | -10 | -11 | 0 | 1 | -2
CC1CN(C)C(C)CC1OC(=O)C(c1ccccc1)c1ccccc1 (stereo not drawn) | . | -17 | . | -5 | .
Cc1ccc(Cn2cc3c(n2)-c2c(oc(C(=O)Nc4ccc(F)cc4F)c2C)CC3)cc1 | . | . | 1 | . | -2
CCN(CC(=O)Nc1c(F)cccc1F)C(=O)c1ccc(N2CCCC2)c([N+](=O)[O-])c1 | 31* | -25 | 0 | -9 | 8
O=C(Nc1ccnn1C1CCN(Cc2cccnc2)CC1)c1ccccc1Cl | -7 | 7 | 0 | -3 | 5
Cc1ccc(OCC(=O)Nc2ccc3nc(SCCOc4ccccc4)sc3c2)cc1 | . | . | 0 | . | -9
O=C1N=c2ccccc2=C1c1sc(=S)n(CC2CCCO2)c1O (stereo not drawn) | 2 | 108* | -2 | 13 | 4
CCc1ccc2[nH]c(=O)c(C(c3nnnn3Cc3ccc(OC)cc3)N3CCOCC3)cc2c1 (stereo not drawn) | -6 | -8 | 0 | -3 | 3
CCOC(=O)/C(=C\C=C1/Sc2cc(OCC)c(OCC)cc2N1CC)C(C)=O | 65* | -9 | 100* | 0 | -11
COc1cccc(OCCNCc2ccccc2)c1 | 41* | -13 | 2 | -1 | -30
